High-throughput results as filed in PubChem.
Rows were chosen to be rich in hits. Some 2.6% of all compounds tested hit in one or more screens of this group.
APOBEC3G inh: APOBEC3G DNA deaminase inhibitors, primary screen, biochemical, fluorescence, single-stranded DNA substrate, uHTS; actives 0.28% (n = 330,000); AID 493012, 2011; DNA dC->dU-editing enzyme APOBEC-3G (Homo sapiens), Q9HC16; recombinant A3G, ssDNA deamination FAM/TAMRA fluorescence; inhibition, % at 20 µM;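 active means inhibition of at least 40% at 20 µM, with no more than 30% in the related APOBEC3A deaminase screen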
A3A deaminase: APOBEC3A ssDNA deaminase inhibitors, primary screen, selectivity assay for APOBEC3G inhibitor project, biochemical, FAM/TAMRA oligo cleavage fluorescence. inhibition, % at 20 µM. actives 0.41% (n = 330,000). recombinant A3A, FAM/TAMRA ssDNA deamination fluorescence. DNA dC->dU-editing enzyme APOBEC-3A (Homo sapiens), P31941;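 active means at least 40% inhibition at 20 µM here, with at most 30% in a related deaminase screen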
eIF4H FP inh: human eIF4H binding inhibitors, primary screen, translation initiation inhibitor project, biochemical, uHTS, fluorescence polarization. Eukaryotic translation initiation factor 4H (Homo sapiens), Q15056. AID 2012, 2009. inhibition, % at 35 µM. actives 0.94% (n = 290,000). eIF4H fluorescence polarization binding assay;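 further: calls also rest on retests at 20 µM and on dose response follow-up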
PHOSPHO1 inh: PubChem AID 1565; inhibition, % at 13.3 µM; actives 1.1% (n = 290,000); Phosphoethanolamine/phosphocholine phosphatase (Homo sapiens), Q8TCT1; recombinant PHOSPHO1, absorbance phosphatase assay; in the data active means inhibition above about 60%
Target sequence (Q8TCT1 whole entry, looked up): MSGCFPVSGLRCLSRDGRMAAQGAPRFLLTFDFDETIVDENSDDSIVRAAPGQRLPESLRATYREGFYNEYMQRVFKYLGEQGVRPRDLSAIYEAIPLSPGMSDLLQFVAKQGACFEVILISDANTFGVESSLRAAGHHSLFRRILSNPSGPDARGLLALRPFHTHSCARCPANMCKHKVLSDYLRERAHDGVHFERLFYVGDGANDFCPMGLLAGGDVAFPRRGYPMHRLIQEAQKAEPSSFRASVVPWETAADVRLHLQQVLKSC
PABP polyA inh: PABP poly(A) RNA binding inhibitors, primary screen, biochemical, fluorescence polarization, uHTS | Polyadenylate-binding protein 1 (Homo sapiens), P11940 | calls only at 35 µM | actives 1% (n = 290,000);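 further: calls also rest on retests at 20 µM and on dose response follow-up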
MLLE-PAM2 inh: inhibitors of PABP1 MLLE–PAM2 peptide binding, primary screen, biochemical, fluorescence polarization, FITC-PAM2, GST-MLLE | Polyadenylate-binding protein 1 (Homo sapiens), P11940 | inhibition, % at 20 µM | actives 0.36% (n = 360,000); in the data active means inhibition above about 35%, passing the limit was not always enough
Each line names hits and unclear results; the compound was inactive in the other large screens. Unless noted, how the calls were made is not given here.

Cn1cnc([N+](=O)[O-])c1S(=O)(=O)Oc1ccc(Cl)cc1	MLLE-PAM2 inh 41 (no result: APOBEC3G inh, A3A deaminase, eIF4H FP inh, PHOSPHO1 inh, PABP polyA inh)
Cc1ccccc1-n1c(C)nnc1SC(C)C(=O)NCC1CCCO1 (centres undefined)	none (no result: eIF4H FP inh, PHOSPHO1 inh, PABP polyA inh)
Cc1cc(C(=O)CSc2nc3ccccc3[nH]2)c(C)n1Cc1ccco1	eIF4H FP inh 87, PABP polyA inh active
Cc1ccccc1CN(C)C(C)C(=O)Nc1ccccc1F (centres undefined)	none
COc1cc(NC(=S)Nc2ccc(N(C)C(C)=O)cc2)cc(OC)c1	MLLE-PAM2 inh 36
Cc1ccc(N2C(=O)CC(Sc3ncn[nH]3)C2=O)cc1C (centres undefined)	PHOSPHO1 inh 104.7
Cc1ccc(C)c(-n2c(-c3ccc4c(c3)OCO4)n[nH]c2=S)c1	PHOSPHO1 inh 96
CC(=O)[C@@H]1[C@@H]2C(=O)N(C3CCCCC3)C(=O)[C@@H]2C2c3ccccc3C=CN21 (some centres undefined)	none (no result: MLLE-PAM2 inh)
O=C(Nc1nnc(S(=O)(=O)N2CCCCC2)s1)c1ccccc1Br	none
Cc1ccc2nc(-c3cccc(S(=O)(=O)N(C)C)c3)cn2c1	none
CC1=NN(c2ccc(C(=O)O)c(N)c2)C(=O)C1	eIF4H FP inh 98, PHOSPHO1 inh 63
Cc1ccccc1NC(=O)c1ccccc1NC(=O)CCC(=O)O	none
O=C(NCC(c1ccco1)N1CCOCC1)c1ccc(F)cc1 (centres undefined)	none (no result: eIF4H FP inh, PHOSPHO1 inh, PABP polyA inh)
CC(OC(=O)c1ccccc1Oc1ccccc1)C(=O)NC1CC1 (centres undefined)	none
O=C1C2C3C=CC(C4CC34)C2C(=O)N1/N=C/c1ccc(-c2ccc(F)cc2[N+](=O)[O-])o1 (centres undefined)	none
Cc1cc(C)nc(SCNC(=O)c2ccccc2)n1	MLLE-PAM2 inh 43
O=C(NC(=S)Nc1cccc2cnccc12)c1ccccc1	none
NNC(=O)c1ccc(OCC2CC(c3ccc(Cl)cc3)=NO2)cc1 (centres undefined)	none
CCOC(=O)[C@@H]1[C@H]2COc3cc(OC)ccc3[C@H]2N2C(=O)N(c3ccc(C)cc3)C(=O)[C@@]12C	none
CC(C)C(=O)Nc1sc2c(c1-c1nc3ccccc3[nH]1)CCCC2	PHOSPHO1 inh 103.6
O=C(CSc1ccccn1)Nc1ccc2c(c1)C(=O)c1ccccc1C2=O	none (no result: APOBEC3G inh, A3A deaminase)
N=C1/C(=C\c2ccc(-c3cc(Cl)cc(Cl)c3)o2)C(=O)N=C2SC=C(c3ccccc3)N12	none
CC(C)S(=O)(=O)C1=NSC2=NC(=O)/C(=C\c3ccc(-c4ccccc4)o3)C(=N)N21	eIF4H FP inh inconclusive (no result: APOBEC3G inh, A3A deaminase)
CCN(CC)c1ccc(NC(=O)c2ccccc2Br)cc1S(=O)(=O)Nc1ccccc1OC	none
COc1cccc(CN(C)C(=O)COc2ccc(C(=O)c3ccc(Cl)cc3)cc2)c1OC	none
N#C/C(=C(/O)c1ccc(-c2cccc([N+](=O)[O-])c2)o1)c1nc2ccccc2s1	eIF4H FP inh 69, PABP polyA inh active
CCOC(=O)Nc1nc(-c2ccc(Cl)cc2Cl)cs1	none
C=CCn1c(=O)/c(=C/c2ccc(C)o2)s/c1=C(/C#N)C(=O)c1ccccc1	eIF4H FP inh inconclusive, PHOSPHO1 inh 83.4, PABP polyA inh active
CC(=O)Nc1ccc(NC(=S)NC(=O)/C=C/c2ccco2)cc1	eIF4H FP inh 74.5
O=[N+]([O-])/C(C(Cl)=C(Cl)Cl)=C(\Nc1ccc(F)cc1)n1cncn1	PHOSPHO1 inh 93 (no result: MLLE-PAM2 inh)
CCOC(=O)N1CCN(C(=O)CCn2c(=S)[nH]c3cc(OCC)c(OCC)cc3c2=O)CC1	PHOSPHO1 inh 66 (no result: MLLE-PAM2 inh)
COc1ccc2nc3cc(Cl)ccc3c(C#N)c2c1	MLLE-PAM2 inh 53.5
Cc1cnc(NC(=O)C2CC=CCC2)s1 (centres undefined)	none
Cc1cc(C)n(CCc2nc(-c3ccco3)cs2)n1	eIF4H FP inh 51.3, PABP polyA inh active
CC1=NNC(=O)C1CCC(=O)N/N=C/c1c(Cl)cccc1Cl (centres undefined)	PHOSPHO1 inh 65
Cn1c(CC(=O)Nc2ccccc2)n[nH]c1=S	PHOSPHO1 inh 60
CC(C)CN1CCN(C(=O)CCc2nnc(Cc3c[nH]c4ccccc34)o2)[C@@H](C)C1=O	PHOSPHO1 inh 66
O=c1cc(CO)oc(C(Nc2ccccn2)c2ccsc2)c1O (centres undefined)	eIF4H FP inh 71.4, PABP polyA inh active (no result: MLLE-PAM2 inh)
CC(C)S(=O)(=O)C1=NSC2=NC(=O)/C(=C\c3ccc(-c4cccc(C(=O)O)c4)o3)C(=N)N21	PABP polyA inh active (no result: APOBEC3G inh, A3A deaminase)
O=C(NC(=S)Nc1cccc(Cl)c1N1CCOCC1)c1cccs1	MLLE-PAM2 inh 42
Cc1ccc(OCCC(=O)OCC(=O)Nc2cc(S(=O)(=O)N(C)C)ccc2C)cc1	none
CSc1ccc(Cl)c(C(=O)OCC(=O)Nc2ccccc2OC(F)F)c1	none
CCC(=NN=C(CC)c1ccccc1O)c1ccccc1O	none (no result: APOBEC3G inh, A3A deaminase, eIF4H FP inh, PHOSPHO1 inh, PABP polyA inh)
CCCN1CCN(CCCNC(=O)C2CCN(c3nnc(-n4c(C)ccc4C)s3)CC2)CC1	PHOSPHO1 inh 64.9
c1ccc2cc(OCCCn3ccnc3)ccc2c1	none
COc1cc(C(=O)OCC(=O)Nc2ccc(F)cc2F)cc(OC)c1OC	eIF4H FP inh 72, PABP polyA inh active
Nc1ccc2[nH]ncc2c1	eIF4H FP inh 57, PABP polyA inh active
O=C(c1ccccc1F)N1CCN=C1SCc1cccnc1	none
O=C1ON=C(c2ccccc2)/C1=C/c1ccc(O)c(O)c1	PABP polyA inh active
CCc1ccc(-c2nc(CS(=O)CC(=O)NCc3ccccc3)c(C)o2)cc1 (centres undefined)	none
CCOc1ccccc1-c1n[nH]c(=S)o1	PHOSPHO1 inh 100
CCC(C)(C)C1CCc2c(sc(N)c2C(N)=O)C1 (centres undefined)	none
CCOc1ccccc1C(=O)N1CCN=C1SCc1cccnc1	MLLE-PAM2 inh 40.1
C=CC[n+]1c(-c2ccc(OCC)cc2)csc1NNC(=O)Nc1ccccc1	PHOSPHO1 inh 61
O=[N+]([O-])c1ccc(-c2ccc(/C=N/c3c(-c4ccco4)nc4ccccn34)o2)c(Cl)c1	none (no result: APOBEC3G inh, A3A deaminase, MLLE-PAM2 inh)
O=[N+]([O-])c1cc(C(F)(F)F)cc([N+](=O)[O-])c1NCCNC(=S)Nc1ccc(Cl)c(Cl)c1	none
CC(C)COc1ccc(C(=O)Nc2ncn[nH]2)cc1	none
CC(=O)c1ccc(NCC(=O)N2CCN(c3ccccc3)CC2)cc1	PHOSPHO1 inh 98
CCOc1ncnc2c1sc1nc3c(cc12)COC(C)(C)C3	none (no result: APOBEC3G inh, A3A deaminase, eIF4H FP inh, PHOSPHO1 inh, PABP polyA inh)
Cc1ccc(-c2ccnc3nc(-n4cccc4)nn23)o1	eIF4H FP inh 55.7, PABP polyA inh active
Cc1ccc(NS(=O)(=O)c2ccc(C(=O)N3CCN(S(=O)(=O)c4ccccc4)CC3)cc2)cc1	none (no result: eIF4H FP inh, PHOSPHO1 inh, PABP polyA inh)
CC(=O)c1cccc(OCc2cc(C(=O)N3CCC(N4CCCCC4)CC3)no2)c1	PHOSPHO1 inh 64.0 (no result: eIF4H FP inh, PABP polyA inh)
CC(C)(C)C1CCc2c(sc(N)c2C(N)=O)C1 (centres undefined)	PHOSPHO1 inh 83 (no result: APOBEC3G inh, A3A deaminase)
CC(C)CCN1C(=O)c2ccc(C(=O)OCC(=O)N(C)C3CCS(=O)(=O)C3)cc2C1=O (centres undefined)	none (no result: eIF4H FP inh, PHOSPHO1 inh, PABP polyA inh)
O=C1OCCN1CCNCc1cn(-c2ccc(F)cc2)nc1-c1ccccc1Cl	PHOSPHO1 inh 60
COc1ccc2c(C)c(CC(=O)N3CCN(C(=O)C4COc5ccccc5O4)CC3)c(=O)oc2c1 (centres undefined)	PHOSPHO1 inh 64
CC(C)CC(=O)N1CCN(c2ccc([N+](=O)[O-])cc2Cl)CC1	none
